Among all 85,000 compounds or so, about 440 (0.52%) showed an effect of 50% or more. This is one part of a sample in which strong results are shown more often than they occur.
Experiment: In vitro enzyme assay to detect hydrolysis of chlorophenol red-beta-D-[…] directly proportional to the number of Toxoplasma stably expressing beta-galactosidase
Assay type: functional, organism-based, Toxoplasma gondii
Set-up: scale not given: in the data most compounds retested in dose-response had high values

Structure (SMILES)	Percent Effect (50 µM)	Percent Effect (10 µM)
CC(C)C(N)C1(CO)CCC1 (configuration not stated)	-14.82%	–
CC(O)CNC(=O)NCc1cccnc1OC1CCCC1 (configuration not stated)	–	-1.891%
CSc1ccccc1C(=O)NCCSc1nnnn1C	-10.69%	–
CN(C(=O)CC(N)c1ccccc1)c1cccc(F)c1 (configuration not stated)	3.1%	–
Cc1cc(F)cc(C(=O)N(C)C(C)CN)c1 (configuration not stated)	-5.582%	–
COCC1CCN(C(=O)CCC2CCNCC2)CC1	-0.227%	–
O=C(c1ccccc1-n1cccn1)N1CCSCC1	5.631%	–
NCc1ccc(OCC(F)F)cc1	-2.459%	–
O=C(NCc1ccc2c(c1)OCO2)Nc1nccs1	-9.702%	–
Cc1cc(C(=O)Nc2cccc(C[S+](C)[O-])c2)on1 (configuration not stated)	98.42%	–
CCCn1nc2c(cc1=O)CN(c1ncnc3sccc13)CC2	–	8.636%
CCn1nc(C)c2nc(C(C)C)nc(NCC(C)C)c21	–	49.36%
COc1ccc(S(=O)(=O)Nc2cnc(N(C)C)nc2)cc1	–	-8.947%
N#Cc1ccc(N2CCCC2C(=O)NC2CC2)cn1 (configuration not stated)	0.7704%	–
CCC(CNC(=O)c1ccoc1)N1CCCC1 (configuration not stated)	9.191%	–
CCC(NC(=O)CCC(=O)OC)c1ccccc1 (configuration not stated)	-2.759%	–

Structure (SMILES)	Percent Effect (50 µM)	Percent Effect (10 µM)
NCc1cccc(C(F)(F)F)n1	30.32%	–
Cc1occc1-c1nc(-c2cccc(CN3CCOCC3)c2)no1	–	55.09%
NC(=O)COc1ccc(CNCCn2cccn2)cc1	11.26%	–
NC1CCC(N2C(=O)CCC2=O)CC1 (configuration not stated)	15.63%	–
CN(C)c1ccc(NC(=O)CCc2cccnc2)cn1	-6.854%	–
COC(=O)c1cccc(NS(=O)(=O)c2cnc(NC(C)=O)s2)c1	–	-3.347%
Cc1[nH]c2ccccc2c1-c1ccnc(N[C@H](CO)CC(C)C)n1	–	53.1%
Cc1cc(C)n(CC2CCCN2CCCS(N)(=O)=O)n1 (configuration not stated)	–	-7.895%
CCC(CNC(=O)Nc1cc(C)nn1C)N1CCCC1 (configuration not stated)	-4.617%	–
CCN(CC)c1nc(Nc2cccc(C(=O)O)c2)nc2ccccc12	–	-21.05%
COCCNC(=O)c1nnn(Cc2ccccc2)c1OC	–	38.59%
Cc1cc(C(=O)Nc2ccnc(C)c2Cl)cc(O)n1	12.01%	–
O=C(NCCN1CCOCC1)c1cc(-c2ccc(Cl)s2)[nH]n1	–	52.66%
CC1CCN(c2ncc3c(n2)CN(c2ccc(F)cc2)C3=O)CC1	–	19.77%
CC(N)CCNS(=O)(=O)c1ccccc1 (configuration not stated)	-13.24%	–
CC[C@H](C)[C@H](N)C(=O)NC	-8.555%	–
